From PubChem BioAssay AID624296 (National Center for Advancing Translational Sciences (NCATS), 2012) come the findings set out here.

Screen size: about 350,000 compounds; about 9,900 (2.8%) were called active. Entries that show only a call come without a potency. About 15% were inconclusive and are not listed. Calls come from the whole dose curve; as a rule, active = well fitted activation curve with a large enough effect; inconclusive = small, poorly fitted or top-dose-only effect; inactive = no such curve, though single readings can be large or run the other way. The sample as a whole holds a higher share of actives than the screen did.
Potency is the fitted concentration of half-maximal effect.

This test is described as follows: A quantitative high throughput screen for small molecules that induce DNA re-replication in MCF 10a normal breast cells. Note: nearly all actives have a fitted effect of over 50% in size. The conditions noted are these: MCF 10A DNA re-replication, Hoechst nuclear intensity, 48 h; series mostly up to 46.1 µM.
Turning to `CCN(CC)C(=O)c1sc2nc(-c3ccccc3)ccc2c1N`, the Potency was 23.1 µM (active).

Take `COc1ccc(-c2nc(CS(=O)CC(=O)NCc3ccccn3)c(C)o2)cc1` (stereo not given): the Potency entry is “inactive”.

For the molecule `CC(C)(C)Nc1c(-c2cccs2)nc2ccccn12`, the Potency result is “inactive”.

`CCOC(=O)c1c(-c2ccccc2)oc2cc(Br)c(O)c(C=O)c12`: the Potency is 2.91 µM (active).

Consider `COCCCNC(=O)/C=C/c1ccc(OCc2c(F)cccc2Cl)cc1`, for which the Potency entry was “inactive”.

Consider `COc1ccc2nc(Nc3nc(-c4ccncc4)cs3)sc2c1`, for which the Potency result is “inactive”.

On to `CCCCNc1c(-c2cccc(Sc3ccc(OC)cc3)c2)nc2ccccn12`, for which the Potency was 18.4 µM (active).

Regarding `COc1ccc(C(=O)NC2CCCc3c2cnn3-c2cccc(C)c2C)c(OC)n1` (stereo not given), the Potency was 18.4 µM (active).

Turning to `COc1ccc(C(=O)Nc2ccccc2C(=O)NCc2ccco2)cc1`, the Potency entry is “inactive”.

Turning to `CC1CCCC(NC(=O)c2cc(S(=O)(=O)N3CCCCC3)ccc2Cl)C1C` (stereo not given), the Potency entry is “inactive”.

Take `O=C(Nc1cc(S(=O)(=O)N2CCOCC2)ccc1N1CCOCC1)c1c(F)cccc1Cl`: the Potency entry is “inactive”.

On to `O=C1C[C@@H]2c3c(cccc3CN1Cc1ccccc1)C[C@@H](O)[C@H]2O`, for which the Potency result is “inactive”.

Turning to `COc1cc(C(c2c(NC(=O)c3ccco3)sc(C)c2C)N2CCOCC2)cc(OC)c1OC` (stereo not given), the Potency entry was “inactive”.

On to `Cn1c(SCC(=O)Nc2ccc(N3CCOCC3)cc2)nnc1C(F)(F)F`, for which the Potency result was “inactive”.

As to `Cn1nccc1CNC(=O)c1ccnn1C`, the Potency result was “inactive”.

For `NC(=O)C(=O)N/N=C/c1ccc([N+](=O)[O-])o1`, the Potency was 26.6 µM (active).

`Cc1cccc(NC(=O)c2sc3nc4c(c(-c5ccco5)c3c2N)CCC4)c1`: the Potency is 13 µM (active).

With `O=C(NCCCN1CCOCC1)c1cn(-c2ccccc2)nc1-c1ccc(F)cc1`, the Potency entry is “inactive”.

Take `CCOC(=O)C1CCN(C(=O)CN2C(=O)NC(C)(c3ccc4cc(OC)ccc4c3)C2=O)CC1` (stereo not given): the Potency result is “inactive”.

For `COc1ccc(CNC(=O)CN2C(=O)NC3(CCCc4sccc43)C2=O)cc1` (stereo not given), the Potency result is “inactive”.

For the molecule `COc1ccc(C2(CNC(=O)Cc3ccc(OC)c(OC)c3)CCCC2)cc1`, the Potency result is “inactive”.

With `CC(=O)NCCC(=O)Nc1nc(C)c(Cc2ccc3c(c2)OCO3)s1`, the Potency result was “inactive”.

`S=c1[nH]nc(CSCc2ccc(Cl)cc2Cl)n1-c1ccccc1`: the Potency was 20.6 µM (active).

Turning to `CC12CCCCC1=CC(=O)CC2` (stereo not given), the Potency result was “inactive”.

Consider `Cc1ccc2c(CN3CCN(S(=O)(=O)c4ccccc4C(F)(F)F)CC3)cc(=O)oc2c1`, for which the Potency entry was “inactive”.

In the case of `CCOc1cc2ccccc2cc1C(=O)Nc1ccccn1`, the Potency result was “inactive”.

For the molecule `C/C(=N\Nc1ccccc1)c1cccs1`, the Potency result is “inactive”.

Turning to `O=C1CC(C(=O)O)NC(=S)N1` (stereo not given), the Potency result was “inactive”.

On to `CCOc1cccc(-n2nnnc2-c2ccc(OC)cc2)c1`, for which the Potency was 6.51 µM (active).

Take `O=C(Nc1ccc2c(c1)OCO2)C1CC1(Cl)Cl` (stereo not given): the Potency result was “inactive”.

For `COc1cccc(C(=O)Nc2ccc(N3CCN(C(=O)c4ccco4)CC3)cc2)c1`, the Potency was 20.6 µM (active).

With `CCC(C)c1ccc(NC(=O)COC(=O)C2CCCC2)cc1` (stereo not given), the Potency entry is “inactive”.

As to `COc1cc(N)c(Cl)cc1C(=O)OCC(=O)c1ccc2c(c1)NC(=O)CO2`, the Potency result is “inactive”.

With `C[C@H](CO)N1C[C@H](C)[C@H](CN(C)C(=O)Nc2ccc(C(F)(F)F)cc2)Oc2c(NC(=O)c3ccncc3)cccc2C1=O`, the Potency result is “inactive”.

As for `O=C1NC[C@@H](c2ccccc2)OC(=O)[C@H](Cc2ccc(F)cc2)CC/C=C/C[C@H]1CC(=O)N(CCO)Cc1ccccc1`, the Potency was 18.4 µM (active).

Regarding `NC(=S)N/N=C/c1ccc([N+](=O)[O-])cc1`, the Potency entry was “inactive”.

With `CC[C@]12c3[nH]c4ccc(Cl)cc4c3CCN1C(=O)[C@@H](CC(=O)NCCCOC)C[C@@H]2C(=O)N1CCN(C(=O)C2CC2)CC1`, the Potency result is “inactive”.

For the molecule `CC1(C)Cc2c(cnn2-c2cccc(F)c2)C(NC(=O)c2cc[n+]([O-])cc2)C1` (stereo not given), the Potency entry was “inactive”.

Turning to `Cc1cc(C)n2nc(C(=O)Nc3cccc(S(=O)(=O)N4CCOCC4)c3)nc2n1`, the Potency entry is “inactive”.

Turning to `CCCCCCCCNS(=O)(=O)CCNC1CCCCC1`, the Potency result was “inactive”.

Take `CCOc1ccc(S(=O)(=O)N2CCC(C(=O)NCC(=O)Nc3cccc(Cl)c3C)CC2)cc1`: the Potency entry was “inactive”.

For the molecule `Cc1ccc(S(=O)(=O)N2CCCCC2)cc1NC(=O)[C@@H]1CCCN1C(=O)c1cccs1`, the Potency result is “inactive”.

On to `O=C(Nc1cc(S(=O)(=O)N2CCCCC2)ccc1Cl)C1COc2ccccc2O1` (stereo not given), for which the Potency entry is “inactive”.

With `COc1ccc(S(=O)(=O)N2CCN(CC(=O)N3c4ccccc4CC3C)CC2)cc1OC` (stereo not given), the Potency result was “inactive”.

With `COc1ccc(NC(=O)/C(C#N)=C\c2cc(OC)c(OCc3ccc(C(=O)O)cc3)cc2Br)cc1`, the Potency is 16.4 µM (active).

In the case of `COc1ccccc1CNC(=O)COC(=O)c1cccs1`, the Potency result is “inactive”.

`O=C(NCCN1CCOCC1)c1ccc2c(c1)N(Cc1ccc(Cl)cc1)CCS2`: the Potency result was “inactive”.

For `COc1ccc(S(=O)(=O)N2CCN(C(C)C(=O)Nc3ccc(C(C)C)cc3)CC2)cc1` (stereo not given), the Potency result is “inactive”.

On to `CSc1c(SCc2ccccc2)cnn(Cc2ccccc2)c1=O`, for which the Potency is 18.4 µM (active).

As for `CCCCN(C(=O)c1cccc(N2C(=O)c3ccccc3C2=O)c1)c1c(N)n(CCCC)c(=O)[nH]c1=O`, the Potency result is “inactive”.

For the molecule `Cc1ccc(NC(=O)c2sc3nc(N)c(C#N)cc3c2N)cc1`, the Potency result is “inactive”.

Turning to `C[C@H](CO)N1C[C@H](C)[C@@H](CN(C)S(=O)(=O)c2ccc(F)cc2)Oc2ccc(NC(=O)CCC(F)(F)F)cc2C1=O`, the Potency result was “inactive”.

For `Cc1cccc(NC(=O)c2cc([N+](=O)[O-])ccc2N2CCN(C)CC2)c1`, the Potency entry is “inactive”.

In the case of `COc1cc(SC)ccc1C(=O)NNC(=O)C1COc2ccccc2O1` (stereo not given), the Potency entry was “inactive”.

As for `O=C1C(=O)N(c2ccccc2)C(c2ccccc2)C1c1ccccc1` (stereo not given), the Potency entry was “inactive”.

For `COC1=CC(=O)OC(c2ccc(OC)cc2)C1` (stereo not given), the Potency result is “inactive”.

Take `C[C@@H]1NS(=O)(=O)c2cc(Cl)ccc2O[C@@H]1c1ccccc1`: the Potency result was “inactive”.

As for `Cc1cc(C)nc(N/N=C/c2ccncc2)n1`, the Potency result is “inactive”.

For `Cc1cccn2c(=O)c3cc(C#N)c(=NC(=O)c4cccnc4)n(CC4CCCO4)c3nc12` (stereo not given), the Potency is 13 µM (active).

In the case of `CC1CCN(c2ccc(C(=O)NCc3ccc4c(c3)OCO4)cc2[N+](=O)[O-])CC1`, the Potency entry was “inactive”.
